Our source for the growth inhibition, inhibition and outcome values is PubChem BioAssay.

Usually inhibition stands for the drop in the measured response relative to a control, in per cent.

Structures are written as SMILES. A number with no mark means an inactive call. For some of these results: Results with a measured potency or affinity are listed apart. Activity calls are given as the source filed them. Unless noted, how the calls were made is not given here.

Test [1] is described as follows: antimalarial activity against Dd2 strain (AID 2302;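 active means growth inhibition above 50% at the single 2 µM test dose, taken to imply half-maximal potency below 2 µM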;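 further: 0% = DMSO untreated growth and 100% = chloroquine plus artemisinin killed control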). To be noted: P. falciparum Dd2 in RBCs, LDH growth readout, 72 h; at 2 µM; active compounds read high.
Test [2] is described as follows: HepG2 cytotoxicity, primary screen, cytotoxicity control for P. falciparum antimalarial project, cell-based, ATP luminescence (AID 2303;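 active means inhibition above 50%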;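 further: 0% = DMSO wells and 100% = digitonin-killed cells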). Conditions: HepG2 viability, 24-48 h, at 10 µM, active compounds read high.
Test [3] deals with L-lactate dehydrogenase (Plasmodium falciparum (isolate CDC / Honduras)) (UniProt Q27743). Nature of the test: PfLDH activity inhibition – cell lysate, 3D7 strain, counter-screen for P. falciparum growth inhibition project (AID 2304).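 Further: 0% = vehicle and 100% = reference inhibitor.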 Conditions: P. falciparum 3D7 crude extract, LDH APAD/NBT absorbance; at 2 µM; active compounds read high. On the technique in general: A counterscreen serves to expose hits that act by an unwanted route or on another target.

Test [4] in a line: inhibition of 3D7 malaria parasite growth – strain 3D7 (AID 2306).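 Further: 0% = DMSO wells and 100% = chloroquine plus artemisinin control wells.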 To be noted: P. falciparum 3D7 erythrocytic growth, LDH absorbance, 72 h; at 2 µM; active compounds read high.
Test [5] addresses Calcium-dependent protein kinase 1 (Plasmodium falciparum (isolate 3D7)) (UniProt P62344). Put plainly: PfCDPK1 kinase inhibitors, biochemical, TCAMS library (AID 1159585; cut-off not given, nearly all actives have IC50 up to about 0.98 µM;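 further: inhibitors leave more ATP so luminescence rises with inhibition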). To be noted: recombinant PfCDPK1, Kinase-Glo ATP depletion luminescence. (Kinase-Glo measures the ATP left after a reaction by luminescence.)
The target in test [6] is Plasmodium falciparum protein kinase 6 (PK6, PF3D7_1337100) (UniProt Q8IDW1). Put plainly: PfPK6 kinase inhibitors, biochemical, TCAMS library (AID 1159586). Conditions: recombinant PfPK6, Kinase-Glo ATP depletion luminescence.
In test [7] the target is Protein kinase 7 (PK7), Plasmodium falciparum 3D7 (PF3D7_0213400) (UniProt Q7YTF7). Nature of the test: inhibition of Plasmodium PK7 catalytic activity – biochemical, TCAMS antimalarial set, Kinase-Glo luminescence (AID 1159587). To be noted: recombinant PfPK7, Kinase-Glo ATP depletion luminescence.
The target of test [8] is Calcium-dependent protein kinase 4 (Plasmodium falciparum (isolate 3D7)) (UniProt Q8IBS5). Nature of the test: PfCDPK4 kinase inhibitors, biochemical, TCAMS library (AID 1159588; cut-off not given, nearly all actives have IC50 up to about 0.91 µM). Conditions: recombinant PfCDPK4, Kinase-Glo ATP depletion luminescence.
Calcium-dependent protein kinase 4 (Plasmodium falciparum (isolate 3D7)), sequence (Q8IBS5 whole entry, looked up): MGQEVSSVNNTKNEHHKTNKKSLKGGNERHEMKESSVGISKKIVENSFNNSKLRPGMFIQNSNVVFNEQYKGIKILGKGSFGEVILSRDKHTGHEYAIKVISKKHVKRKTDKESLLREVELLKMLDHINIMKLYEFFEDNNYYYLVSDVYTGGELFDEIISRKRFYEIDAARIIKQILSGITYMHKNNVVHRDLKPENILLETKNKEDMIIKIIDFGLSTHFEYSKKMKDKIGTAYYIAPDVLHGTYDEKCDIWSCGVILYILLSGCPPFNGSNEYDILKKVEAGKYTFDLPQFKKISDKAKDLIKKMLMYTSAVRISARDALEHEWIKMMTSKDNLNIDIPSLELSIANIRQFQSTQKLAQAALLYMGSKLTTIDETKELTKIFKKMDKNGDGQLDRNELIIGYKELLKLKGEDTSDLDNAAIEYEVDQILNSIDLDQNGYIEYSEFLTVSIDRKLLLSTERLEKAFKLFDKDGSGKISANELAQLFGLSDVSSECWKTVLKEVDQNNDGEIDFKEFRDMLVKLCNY

L-lactate dehydrogenase (Plasmodium falciparum (isolate CDC / Honduras)), sequence (Q27743 whole entry, looked up): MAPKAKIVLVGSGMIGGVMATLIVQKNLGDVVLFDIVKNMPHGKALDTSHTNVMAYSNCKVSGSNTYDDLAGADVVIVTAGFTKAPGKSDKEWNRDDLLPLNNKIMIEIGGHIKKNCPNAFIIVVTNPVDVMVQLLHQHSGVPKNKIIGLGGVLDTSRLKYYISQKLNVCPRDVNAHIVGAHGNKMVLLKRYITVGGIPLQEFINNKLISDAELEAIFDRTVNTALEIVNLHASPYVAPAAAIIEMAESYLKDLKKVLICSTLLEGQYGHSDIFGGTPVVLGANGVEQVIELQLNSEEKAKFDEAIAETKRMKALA
Calcium-dependent protein kinase 1 (Plasmodium falciparum (isolate 3D7)), sequence (P62344 whole entry, looked up): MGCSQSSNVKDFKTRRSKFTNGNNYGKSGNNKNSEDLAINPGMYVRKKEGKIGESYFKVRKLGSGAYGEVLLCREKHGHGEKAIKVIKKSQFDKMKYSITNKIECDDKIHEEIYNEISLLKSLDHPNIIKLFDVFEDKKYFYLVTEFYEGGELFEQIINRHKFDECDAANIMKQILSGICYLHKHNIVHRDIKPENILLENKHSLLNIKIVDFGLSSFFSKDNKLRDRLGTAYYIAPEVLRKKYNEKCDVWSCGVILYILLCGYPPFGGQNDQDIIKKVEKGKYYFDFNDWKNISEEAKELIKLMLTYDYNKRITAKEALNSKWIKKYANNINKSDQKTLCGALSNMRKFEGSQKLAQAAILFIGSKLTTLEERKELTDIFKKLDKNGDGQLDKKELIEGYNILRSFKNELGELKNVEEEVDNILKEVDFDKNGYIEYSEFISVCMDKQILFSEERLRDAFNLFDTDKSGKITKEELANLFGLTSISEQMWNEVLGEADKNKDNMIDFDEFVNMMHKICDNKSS
Plasmodium falciparum protein kinase 6 (PK6, PF3D7_1337100), sequence (Q8IDW1 1-305): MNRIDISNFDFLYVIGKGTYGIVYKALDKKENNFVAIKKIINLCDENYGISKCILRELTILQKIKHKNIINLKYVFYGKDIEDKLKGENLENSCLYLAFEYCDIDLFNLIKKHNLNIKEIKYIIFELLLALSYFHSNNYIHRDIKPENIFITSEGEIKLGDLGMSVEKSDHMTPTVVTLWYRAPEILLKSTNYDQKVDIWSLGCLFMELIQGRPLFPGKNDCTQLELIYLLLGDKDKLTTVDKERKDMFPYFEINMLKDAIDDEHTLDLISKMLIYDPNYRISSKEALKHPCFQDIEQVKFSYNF
Protein kinase 7 (PK7), Plasmodium falciparum 3D7 (PF3D7_0213400), sequence (Q7YTF7 1-343): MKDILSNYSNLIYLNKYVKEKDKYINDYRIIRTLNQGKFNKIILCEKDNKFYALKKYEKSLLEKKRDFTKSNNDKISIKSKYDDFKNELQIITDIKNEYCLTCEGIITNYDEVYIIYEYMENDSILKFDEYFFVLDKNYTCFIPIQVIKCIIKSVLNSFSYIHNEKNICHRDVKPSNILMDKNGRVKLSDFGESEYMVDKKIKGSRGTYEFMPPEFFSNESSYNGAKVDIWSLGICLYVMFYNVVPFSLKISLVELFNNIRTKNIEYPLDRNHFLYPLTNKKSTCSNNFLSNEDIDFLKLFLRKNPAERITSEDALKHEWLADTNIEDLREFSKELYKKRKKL

Consider `CCCCCN1CCCN(Cc2cccc(NC(=O)c3ccc4ccccc4c3)c2)CC1`, for which the values for the growth inhibition in test [1] and in test [4] were 16% and 86% (active), respectively. The results for the inhibition in test [2] and in test [3] were 27% and -5%, respectively. For the same compound, the outcome in test [5], in test [6], in test [7] and in test [8] was inactive.
Consider `Cc1cc(OCC2CCCO2)c2cc(NC(=O)C(=O)Nc3ccc4nc(C)cc(OCC5CCCO5)c4c3)ccc2n1` (stereo not given), for which the growth inhibition in test [1] is 32%; in test [4] it was 96% (active). For the same compound, the inhibition in test [2] was 7%; in test [3], -4%. Further, the outcome in test [5], in test [6], in test [7] and in test [8] was inactive.
Consider `O=C(Nc1ccnc(N2C[C@H]3C[C@@H]2CN3Cc2cccc(O)c2)c1)c1ccc(F)cc1`, for which the growth inhibition in test [1] was 0%; in test [4], 92% (active). Besides, the figures for the inhibition in test [2] and in test [3] were 2% and 4%, respectively. The result in test [5], in test [6], in test [7] and in test [8] was inactive.
Regarding `CCc1cccc(-n2nc(OCC(=O)NC3CCCC3)c3cccnc32)c1`, the growth inhibition is 13% in test [1] and 94% (active) in test [4]. Besides, the inhibition was 2% in test [2] and -4% in test [3]. Moreover, the outcome in test [5], in test [6], in test [7] and in test [8] was inactive.
On to `O=C(Cn1c(=O)cnc2ccccc21)Nc1cccc(C(=O)Nc2cccc(C(F)(F)F)c2)c1`, for which the figures for the growth inhibition in test [1] and in test [4] were 66% (active) and 90% (active), respectively. Further, the inhibition in test [2] was -12%; in test [3] it was 3%. The outcome in test [5], in test [6], in test [7] and in test [8] was inactive.
For `N#Cc1cccc(C(=O)Nc2cccc(-c3cccc(CN4CCNCC4)c3)c2)c1`, the growth inhibition in test [1] is 10%; in test [4], 89% (active). The inhibition in test [2] was 37%; in test [3], -3%. The result in test [5], in test [6], in test [7] and in test [8] was inactive.
On to `O=C(/C=C/C=C/c1ccccc1)NCCCCCN1CCC(c2c[nH]c3ccccc23)CC1`, for which the growth inhibition in test [1] was 7%; in test [4], 85% (active). Further, the inhibition in test [2] is 28%; in test [3], 4%. Besides, the outcome in test [5], in test [6], in test [7] and in test [8] was inactive.
In the case of `Cc1cccc2[nH]c(-c3cccc(-c4cccc(NC(=O)N[C@@H]5C[C@H]5c5ccccc5)c4)c3)nc12`, the results for the growth inhibition in test [1] and in test [4] were 28% and 98% (active), respectively. Further, the inhibition is -4% in test [2] and -1% in test [3]. The result in test [5], in test [6], in test [7] and in test [8] was inactive.
As for `COc1ccc2c(c1)c(C1CCN(CCCCNC(=O)c3ccc(-c4ccc(C(F)(F)F)cc4)cc3)CC1)cn2C(C)C`, the growth inhibition in test [1] was 21%; in test [4] it was 99% (active). Besides, the results for the inhibition in test [2] and in test [3] were 26% and 0%, respectively. The result in test [5], in test [6], in test [7] and in test [8] was inactive.
With `Cc1onc(-c2ccccc2)c1C(=O)Nc1nc(-c2ccccn2)nc2ccsc12`, the growth inhibition in test [1] is 78% (active); in test [4], 97% (active). Also, the inhibition was 23% in test [2] and -4% in test [3]. Moreover, the outcome in test [5], in test [6], in test [7] and in test [8] was inactive.
On to `CSc1ccc(NC(=O)Nc2cc(C)nc3ccccc23)cc1`, for which the growth inhibition is 23% in test [1] and 100% (active) in test [4]. In addition, the inhibition was 7% in test [2] and 1% in test [3]. Further, the outcome in test [5], in test [6], in test [7] and in test [8] was inactive.
For `Cc1cc(N2CCN(C3CCCCC3)CC2)nc2cccc(O)c12`, the growth inhibition in test [1] was 37%; in test [4] it was 101% (active). Moreover, the inhibition in test [2] is 12%; in test [3], -3%. The outcome in test [5], in test [6], in test [7] and in test [8] was inactive.
Turning to `COc1ccc2c(c1C1CCN(CCCCNC(=O)c3ccc(-c4ccc(Cl)cn4)cc3)CC1)CCCC2`, the growth inhibition is 49% in test [1] and 90% (active) in test [4]. Moreover, the figures for the inhibition in test [2] and in test [3] were 29% and -2%, respectively. The outcome in test [5], in test [6], in test [7] and in test [8] was inactive.
Take `Cc1ccc(OCCCON2C(N)=NC(N)=NC2(C)C)cc1C`: the growth inhibition in test [1] was 94% (active); in test [4], 96% (active). For the same compound, the inhibition in test [2] is 57% (active); in test [3] it was 0%. The result in test [5], in test [6], in test [7] and in test [8] was inactive.
For the compound `FC(F)(F)c1ccc(CNCC2CCN(Cc3ccc4c(c3)OCO4)CC2)cc1`, the growth inhibition was 12% in test [1] and 80% (active) in test [4]. Moreover, the results for the inhibition in test [2] and in test [3] were 27% and -5%, respectively. Also, the outcome in test [5], in test [6], in test [7] and in test [8] was inactive.
`O=c1[nH]c(Cc2ccccc2)nc2ccc(Cl)cc12`: the growth inhibition in test [1] is 76% (active); in test [4] it was 92% (active). For the same compound, the inhibition in test [2] was 13%; in test [3], 3%. The result in test [5], in test [6], in test [7] and in test [8] was inactive.
In the case of `COc1ccccc1-n1ccnc1SCC(=O)Nc1cc(C(F)(F)F)ccc1Cl`, the growth inhibition in test [1] and in test [4] was 97% (active) each time. Further, the inhibition in test [2] was -2%; in test [3], 2%. The result in test [5], in test [6], in test [7] and in test [8] was inactive.
Regarding `COc1ccc(CN2CCCN(Cc3cccc(NC(=O)c4ccc(-c5ccccc5)cc4)c3)CC2)cc1`, the growth inhibition is 24% in test [1] and 94% (active) in test [4]. For the same compound, the figures for the inhibition in test [2] and in test [3] were 37% and 1%, respectively. The outcome in test [5], in test [6], in test [7] and in test [8] was inactive.
Consider `CC(C)CNCc1cccc(-c2ccc(CNc3ccc(C(=O)c4ccccc4)cc3)cc2)c1`, for which the growth inhibition in test [1] was 0%; in test [4], 97% (active). The inhibition in test [2] was 10%; in test [3], 0%. Also, the outcome in test [5], in test [6], in test [7] and in test [8] was inactive.
As for `CN(C)c1ccc(C=C2SC(=Nc3ccccc3)N(c3ccccc3)C2=O)cc1[N+](=O)[O-]`, the growth inhibition in test [1] is 82% (active); in test [4], 96% (active). Moreover, the inhibition in test [2] was 9%; in test [3] it was 7%. Moreover, the outcome in test [5], in test [6], in test [7] and in test [8] was inactive.
